Measurements taken from PubChem BioAssay (NCATS).
Inconclusive results are not listed. A number with no mark means an inactive call. Activity calls are given as the source filed them. Calls come from the whole dose curve; as a rule, active = well fitted inhibition curve with a large enough effect; inconclusive = small, poorly fitted or top-dose-only effect; inactive = flat fitted curve, though single readings scatter.

Assay: P-glycoprotein substrates identified in KB-8-5-11 adenocarcinoma cell line, qHTS therapeutic library screen (AID 1346987); note: nearly all actives have a fitted effect of over 65% in size
Settings: KB-8-5-11 (P-gp overexpressing) viability, CellTiter-Glo, 72 h; series mostly up to 44.5 µM; activity change, negative = cytotoxicity: at the top concentration
Procedure, shortened: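 In this qHTS, P-gp-rich KB-8-5-11 cells received library compounds across a concentration range. Viability was quantified by luminescence after 72 h at 37 degree C.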
% is set by controls: 0 for no effect and ±100 for the full control effect; potency is the fitted concentration of half-maximal effect.

Structure (SMILES)	activity change, negative = cytotoxicity	outcome	Potency
CC(C)(C)c1cc(Br)cc([C@H](CC(=O)O)NC(=O)CNC(=O)c2cc(O)cc(NC3=NCC(O)CN3)c2)c1 (stereo partly drawn)	3.03%		
C/C=C(/COC(=O)/C(C)=C/C)C(=O)OC(CC)c1ccc(OC)c(OC)c1 (stereo not drawn)		inactive	
CO[C@H]1C[C@@H]2CC[C@@H](C)[C@@](O)(O2)C(=O)C(=O)N2CCCC[C@H]2C(=O)O[C@H]([C@H](C)C[C@@H]2CC[C@@H](OP(C)(C)=O)[C@H](OC)C2)CC(=O)[C@H](C)/C=C(\C)[C@@H](O)[C@@H](OC)C(=O)[C@H](C)C[C@H](C)/C=C/C=C/C=C/1C	-25.4% [at 17.3 µM]		
Cc1ccc(S(=O)(=O)c2ccc([N+](=O)[O-])o2)cc1			4.61 µM (active)
C=C1CCC2C(C)(C)CCC[C@]2(C)[C@H]1C/C=C(\CO)C(=O)C(=O)O (stereo partly drawn)	-9.08%		
Cc1ncc(CCCN(C)C)cc1Nc1ncc2c(n1)-c1ccc(C(F)(F)F)cc1NC(=S)C2			0.0651 µM (active)
CCC(CC)C(=O)Nc1sc2c(c1C#N)CCC(C(C)(C)CC)C2 (stereo not drawn)	-13.3%		
O=C(NCc1ccc(S(=O)(=O)c2cc(F)cc(F)c2)cc1)c1ccc2nccn2c1			0.0184 µM (active)
C[C@@H]1O[C@@H](O[C@H]2[C@H](OC(=O)[C@]34CCC(C)(C)C[C@H]3C3=CCC5[C@@]6(C)C[C@H](O)[C@H](O[C@@H]7O[C@H](CO)[C@@H](O[C@H]8OC[C@](O)(CO)[C@H]8O)[C@H](O)[C@H]7O)[C@@](C)(CO)C6[C@H](O)C[C@@]5(C)[C@]3(C)C[C@H]4O)OC[C@H](O)[C@@H]2O)[C@H](O)[C@H](O)[C@H]1O[C@@H]1OC[C@@H](O)[C@H](O[C@@H]2OC[C@](O)(CO)[C@H]2O)[C@H]1O (stereo partly drawn)	9.78% [at 9.29 µM]		
CC1=C(C(=O)O)/C(=C\CO[C@@H]2O[C@H](CO)[C@@H](O)[C@H](O)[C@H]2O)C(OC(=O)/C=C/c2ccc(O)cc2)C1 (stereo partly drawn)		inactive [at 17.3 µM]	
C/C=C/c1ccc(O[C@@H]2O[C@H](CO)[C@@H](O)[C@H](O)[C@H]2O)c(OC)c1	-12.3%		
COc1cc2ncnc(Nc3ccc(F)c(Cl)c3)c2cc1NC(=O)/C=C/CN1CCCCC1			10.3 µM (active)
CC1CC[C@]2(C(=O)O)CC[C@]3(C(=O)O)C(=CCC4[C@@]5(C)CC[C@H](O[C@@H]6O[C@H](CO)[C@@H](O)[C@H](O)[C@H]6O)C(C)(C)C5CC[C@]43C)C2C1C (stereo partly drawn)	3.65% [at 17.3 µM]		
CC(=O)O[C@@H]1[C@@H](O)[C@H](C)O[C@@H](O[C@H]2[C@@H]3C=CO[C@@H](O[C@@H]4O[C@H](CO)[C@@H](O)[C@H](O)[C@H]4O)[C@@H]3[C@@]3(CO)O[C@@H]23)[C@@H]1OC(=O)/C=C/c1ccccc1	6.26% [at 17.3 µM]		
CCOc1cc(N2CCC(O)CC2)ccc1Nc1ncc2c(n1)N(C1CCCC1)CCC(=O)N2C			11.6 µM (active)
CC/C=C\[C@H](O)[C@H](O)C1=C(C)C(=O)[C@]2(O1)C(=O)N[C@@](OC)(C(=O)c1ccccc1)[C@@H]2O		inactive [at 17.3 µM]	
CC1CCC2(CO)C(C(=O)O)=CCCC2C1(C)CCc1ccoc1 (stereo not drawn)	3.58%		
CC1(C)CC[C@]2(C(=O)O[C@@H]3O[C@H](CO)[C@@H](O)[C@H](O)[C@H]3O)CC[C@]3(C)C(=CCC4[C@@]5(C)CC[C@H](O[C@@H]6O[C@H](C(=O)O)[C@@H](O)[C@H](O[C@@H]7O[C@H](CO)[C@H](O)[C@H](O)[C@H]7O)[C@H]6O)C(C)(C)C5CC[C@]43C)C2C1 (stereo partly drawn)		inactive [at 9.29 µM]	
Cn1cc(S(=O)(=O)c2ccc(Cl)cc2)c2cccc(N3CCNCC3)c21			20.6 µM (active)
CC1CCC2(C=O)C(CO)=CCCC2C1(C)CC(=O)O (stereo not drawn)	7.97%		
COc1cc(-c2ncn(/C=C\C(=O)OC(C)C)n2)cc(C(F)(F)F)c1			0.259 µM (active)
CC(C)=CCC[C@](C)(O[C@@H]1O[C@H](CO[C@@H]2O[C@H](CO)[C@@H](O)[C@H](O)[C@H]2O)[C@@H](O)[C@H](O)[C@H]1O)C1CC[C@]2(C)[C@@H]1[C@H](O)CC1[C@@]3(C)CC[C@H](O[C@@H]4O[C@H](CO)[C@@H](O)[C@H](O)[C@H]4O[C@@H]4O[C@H](CO)[C@@H](O)[C@H](O)[C@H]4O)C(C)(C)[C@@H]3CC[C@]12C (stereo partly drawn)	-1.53% [at 9.29 µM]		
COC(=O)N[C@@H](C)CNc1nccc(-c2cn(C(C)C)nc2-c2cc(Cl)cc(NS(C)(=O)=O)c2F)n1	-17.3%		
